Assay results published in PMC7862700, “An all-to-all approach to the identification of sequence-specific readers for epigenetic DNA modifications on cytosine”.

Tests used:
Assay in all cases: DAPPL (digital affinity profiling via proximity ligation, sequencing); 10 mM Tris-HCl pH 7.5, 50 mM NaCl, 1 mM DTT, 4% glycerol, room temperature, 30 min; GST-TFs on glutathione beads, 16-mer random dsDNA library, 0.1% formaldehyde crosslink after washing; high values mean tight binding
Details in all cases: protein: recombinant; tags: N-terminal GST; dsDNA, one strand shown
FLI1 = target: T1, FLI1 (Homo sapiens, UniProt Q01543 1-452)
T1 sequence: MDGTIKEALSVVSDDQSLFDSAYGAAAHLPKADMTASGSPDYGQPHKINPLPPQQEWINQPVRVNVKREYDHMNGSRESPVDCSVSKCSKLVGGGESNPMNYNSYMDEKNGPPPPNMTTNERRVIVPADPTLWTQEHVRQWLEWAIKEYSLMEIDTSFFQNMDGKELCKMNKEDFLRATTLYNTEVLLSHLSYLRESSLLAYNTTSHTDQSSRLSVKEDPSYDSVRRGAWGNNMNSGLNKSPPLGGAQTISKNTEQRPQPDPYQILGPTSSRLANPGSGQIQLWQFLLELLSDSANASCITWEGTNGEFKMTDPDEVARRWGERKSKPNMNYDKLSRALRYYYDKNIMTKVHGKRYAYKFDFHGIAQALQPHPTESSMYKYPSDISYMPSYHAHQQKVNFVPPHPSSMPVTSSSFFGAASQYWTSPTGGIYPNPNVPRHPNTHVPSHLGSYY
How it was run: (§1)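 Binding signal is defined as a hexamer's read frequency for one factor over its frequency for the tag-only sample. To obtain reads, GST-fused human transcription factors were expressed in yeast, captured on glutathione beads, barcoded with DNA and pooled with that sample. Pools met 200 nmole of a 16-mer random double-stranded DNA library in Tris/NaCl/DTT/glycerol buffer for 30 min at room temperature before washing, 0.1% formaldehyde crosslinking, proximity ligation (BsaI/T4 ligase, 1 h, 37 °C), PCR and Illumina NextSeq500 sequencing.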

ELK1 = target: T2, ELK1 (Homo sapiens, UniProt P19419 1-428)
T2 sequence: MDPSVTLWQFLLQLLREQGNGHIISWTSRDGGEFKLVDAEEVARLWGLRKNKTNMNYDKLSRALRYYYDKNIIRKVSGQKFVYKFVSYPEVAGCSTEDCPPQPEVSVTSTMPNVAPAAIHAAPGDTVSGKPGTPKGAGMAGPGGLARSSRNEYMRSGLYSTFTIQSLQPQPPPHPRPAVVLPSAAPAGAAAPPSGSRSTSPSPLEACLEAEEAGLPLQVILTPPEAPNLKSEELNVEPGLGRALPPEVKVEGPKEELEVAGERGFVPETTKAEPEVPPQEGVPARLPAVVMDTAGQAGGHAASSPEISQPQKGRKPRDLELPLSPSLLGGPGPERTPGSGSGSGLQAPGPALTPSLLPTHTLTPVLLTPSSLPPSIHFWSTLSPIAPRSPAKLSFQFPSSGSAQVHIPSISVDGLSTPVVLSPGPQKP
How it was run: as §1

GABPA = target: T3, GABPA (Homo sapiens, UniProt Q06546 1-454)
T3 sequence: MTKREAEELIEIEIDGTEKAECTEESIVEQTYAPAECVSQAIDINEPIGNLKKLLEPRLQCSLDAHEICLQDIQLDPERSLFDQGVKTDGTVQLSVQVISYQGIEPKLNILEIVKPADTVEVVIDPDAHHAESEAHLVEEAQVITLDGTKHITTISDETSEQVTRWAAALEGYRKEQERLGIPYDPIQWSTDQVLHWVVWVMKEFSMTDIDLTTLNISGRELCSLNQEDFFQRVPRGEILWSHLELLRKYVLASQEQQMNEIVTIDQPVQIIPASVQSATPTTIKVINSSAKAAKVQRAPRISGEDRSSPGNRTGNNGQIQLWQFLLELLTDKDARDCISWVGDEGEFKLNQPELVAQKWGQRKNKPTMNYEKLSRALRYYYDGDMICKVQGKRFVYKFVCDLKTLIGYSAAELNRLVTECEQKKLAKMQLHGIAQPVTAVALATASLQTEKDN
How it was run: as §1

ERG = target: T4, ERG (Homo sapiens, UniProt P11308 1-479)
T4 sequence: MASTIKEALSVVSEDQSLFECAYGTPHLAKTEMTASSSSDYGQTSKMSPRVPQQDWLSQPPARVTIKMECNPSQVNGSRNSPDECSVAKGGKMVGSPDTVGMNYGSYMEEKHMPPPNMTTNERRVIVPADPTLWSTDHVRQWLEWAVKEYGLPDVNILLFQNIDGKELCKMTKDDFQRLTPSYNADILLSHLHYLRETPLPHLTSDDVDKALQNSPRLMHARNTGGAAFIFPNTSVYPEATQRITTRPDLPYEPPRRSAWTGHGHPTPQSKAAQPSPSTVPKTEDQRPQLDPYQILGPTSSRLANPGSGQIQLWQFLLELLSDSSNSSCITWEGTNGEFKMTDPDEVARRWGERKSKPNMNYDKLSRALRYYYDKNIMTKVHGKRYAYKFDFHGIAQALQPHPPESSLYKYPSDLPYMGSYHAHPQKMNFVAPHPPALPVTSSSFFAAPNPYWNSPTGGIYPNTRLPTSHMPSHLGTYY
How it was run: as §1

ELF1 = ELF1 (Homo sapiens, UniProt P32519 1-619)
How it was run: as §1

EHF = target: T5, EHF (Homo sapiens, UniProt Q9NZC4 1-300)
T5 sequence: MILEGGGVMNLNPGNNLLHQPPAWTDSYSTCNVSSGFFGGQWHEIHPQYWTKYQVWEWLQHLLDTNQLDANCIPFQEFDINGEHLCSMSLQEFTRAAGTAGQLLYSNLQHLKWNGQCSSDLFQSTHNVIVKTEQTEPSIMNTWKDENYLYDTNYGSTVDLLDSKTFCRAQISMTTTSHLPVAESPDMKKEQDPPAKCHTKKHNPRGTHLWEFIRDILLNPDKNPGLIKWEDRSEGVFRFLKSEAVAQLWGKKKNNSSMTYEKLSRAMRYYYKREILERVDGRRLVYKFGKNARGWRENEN
How it was run: as §1

SPI1 = SPI1 (Homo sapiens, UniProt P17947 1-270)
How it was run: as §1

SPIB = SPIB (Homo sapiens, UniProt Q01892 1-262)
How it was run: as §1

ELK3 = target: T6, ELK3 (Homo sapiens, UniProt P41970 1-407)
T6 sequence: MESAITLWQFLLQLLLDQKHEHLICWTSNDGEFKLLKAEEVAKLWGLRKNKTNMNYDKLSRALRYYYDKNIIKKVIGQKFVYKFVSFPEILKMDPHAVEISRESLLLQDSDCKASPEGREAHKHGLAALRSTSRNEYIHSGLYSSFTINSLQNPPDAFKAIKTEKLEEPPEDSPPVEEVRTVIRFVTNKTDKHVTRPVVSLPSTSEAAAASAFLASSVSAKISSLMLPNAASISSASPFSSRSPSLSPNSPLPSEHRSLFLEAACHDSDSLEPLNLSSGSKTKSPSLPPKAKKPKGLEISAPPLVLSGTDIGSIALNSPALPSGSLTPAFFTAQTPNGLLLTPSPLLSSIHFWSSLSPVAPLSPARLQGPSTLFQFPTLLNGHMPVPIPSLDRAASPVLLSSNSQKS
How it was run: as §1

ETV5 = ETV5 (Homo sapiens, UniProt P41161 1-510)
How it was run: as §1

ELF4 = ELF4 (Homo sapiens, UniProt Q99607 1-663)
How it was run: as §1

ELF3 = target: T7, ELF3 (Homo sapiens, UniProt P78545 1-371)
T7 sequence: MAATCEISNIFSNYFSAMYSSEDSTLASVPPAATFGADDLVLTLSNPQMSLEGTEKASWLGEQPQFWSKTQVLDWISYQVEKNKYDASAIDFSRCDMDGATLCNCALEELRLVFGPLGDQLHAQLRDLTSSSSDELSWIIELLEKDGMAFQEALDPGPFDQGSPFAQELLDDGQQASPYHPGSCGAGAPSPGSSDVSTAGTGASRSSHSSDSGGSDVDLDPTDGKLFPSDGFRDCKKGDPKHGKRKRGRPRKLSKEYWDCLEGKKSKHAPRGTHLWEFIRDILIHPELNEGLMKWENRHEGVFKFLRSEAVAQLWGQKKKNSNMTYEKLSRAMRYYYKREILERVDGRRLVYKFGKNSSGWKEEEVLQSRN
How it was run: as §1

ETV1 = ETV1 (Homo sapiens, UniProt P50549 1-477)
How it was run: as §1

ERF = target: T8, ERF (Homo sapiens, UniProt P50548 1-548)
T8 sequence: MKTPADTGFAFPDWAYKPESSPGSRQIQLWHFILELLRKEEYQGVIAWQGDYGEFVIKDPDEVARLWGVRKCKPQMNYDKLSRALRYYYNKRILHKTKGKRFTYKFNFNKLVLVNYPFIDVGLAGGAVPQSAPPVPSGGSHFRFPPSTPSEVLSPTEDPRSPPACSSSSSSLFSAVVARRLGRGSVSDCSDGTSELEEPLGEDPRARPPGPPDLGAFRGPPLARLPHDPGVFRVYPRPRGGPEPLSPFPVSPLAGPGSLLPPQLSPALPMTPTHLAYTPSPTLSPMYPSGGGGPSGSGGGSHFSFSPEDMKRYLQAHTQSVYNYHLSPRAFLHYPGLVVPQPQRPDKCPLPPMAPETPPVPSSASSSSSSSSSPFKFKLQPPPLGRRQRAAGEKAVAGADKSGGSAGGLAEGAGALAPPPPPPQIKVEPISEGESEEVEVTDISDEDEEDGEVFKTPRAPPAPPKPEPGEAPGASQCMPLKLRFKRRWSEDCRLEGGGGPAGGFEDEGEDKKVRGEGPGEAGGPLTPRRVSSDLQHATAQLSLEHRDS
How it was run: as §1

ETV3L = target: T9, ETV3L (Homo sapiens, UniProt Q6ZN32 1-361)
T9 sequence: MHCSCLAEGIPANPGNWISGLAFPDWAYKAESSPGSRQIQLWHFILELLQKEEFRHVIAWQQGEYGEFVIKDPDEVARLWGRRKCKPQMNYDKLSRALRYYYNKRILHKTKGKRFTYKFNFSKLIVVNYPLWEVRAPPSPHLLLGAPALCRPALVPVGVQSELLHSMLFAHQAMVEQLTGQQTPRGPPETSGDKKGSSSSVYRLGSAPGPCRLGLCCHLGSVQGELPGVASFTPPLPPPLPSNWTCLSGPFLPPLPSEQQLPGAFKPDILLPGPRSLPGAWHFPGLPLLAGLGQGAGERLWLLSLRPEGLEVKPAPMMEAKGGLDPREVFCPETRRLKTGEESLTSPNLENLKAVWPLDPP
How it was run: as §1

ETS2 = target: T10, ETS2 (Homo sapiens, UniProt P15036 1-469)
T10 sequence: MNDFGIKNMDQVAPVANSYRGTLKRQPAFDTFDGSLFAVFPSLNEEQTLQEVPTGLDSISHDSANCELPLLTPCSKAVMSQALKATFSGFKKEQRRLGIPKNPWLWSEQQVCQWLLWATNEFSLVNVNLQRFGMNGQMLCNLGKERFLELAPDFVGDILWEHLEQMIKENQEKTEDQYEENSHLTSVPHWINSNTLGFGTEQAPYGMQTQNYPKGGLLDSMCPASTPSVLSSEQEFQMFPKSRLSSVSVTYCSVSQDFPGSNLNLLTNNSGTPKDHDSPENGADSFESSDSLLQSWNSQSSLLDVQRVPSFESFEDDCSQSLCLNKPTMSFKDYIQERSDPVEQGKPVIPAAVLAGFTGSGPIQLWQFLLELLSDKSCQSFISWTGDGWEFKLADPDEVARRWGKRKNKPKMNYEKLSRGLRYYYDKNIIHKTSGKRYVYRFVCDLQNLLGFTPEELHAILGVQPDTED
How it was run: as §1

ETV7 = target: T11, ETV7 (Homo sapiens, UniProt Q9Y603 1-341)
T11 sequence: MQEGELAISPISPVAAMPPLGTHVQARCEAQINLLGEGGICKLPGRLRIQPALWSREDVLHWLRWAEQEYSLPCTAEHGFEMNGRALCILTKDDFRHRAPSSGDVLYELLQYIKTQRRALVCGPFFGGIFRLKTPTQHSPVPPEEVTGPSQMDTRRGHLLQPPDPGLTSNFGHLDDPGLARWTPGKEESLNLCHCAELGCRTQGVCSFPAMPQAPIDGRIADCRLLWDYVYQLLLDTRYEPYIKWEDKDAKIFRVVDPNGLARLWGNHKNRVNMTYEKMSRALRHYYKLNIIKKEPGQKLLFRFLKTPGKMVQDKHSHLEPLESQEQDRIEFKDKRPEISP
How it was run: as §1

ETV3 = target: T12, ETV3 (Homo sapiens, UniProt P41162-2 1-143)
T12 sequence: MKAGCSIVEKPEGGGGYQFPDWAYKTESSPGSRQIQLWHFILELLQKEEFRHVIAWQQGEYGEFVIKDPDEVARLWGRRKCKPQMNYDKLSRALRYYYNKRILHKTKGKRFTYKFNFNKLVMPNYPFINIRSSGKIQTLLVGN
How it was run: as §1

ETV6 = ETV6 (Homo sapiens, UniProt P41212 1-452)
How it was run: as §1

Chain of ETV1 (P50549 whole entry): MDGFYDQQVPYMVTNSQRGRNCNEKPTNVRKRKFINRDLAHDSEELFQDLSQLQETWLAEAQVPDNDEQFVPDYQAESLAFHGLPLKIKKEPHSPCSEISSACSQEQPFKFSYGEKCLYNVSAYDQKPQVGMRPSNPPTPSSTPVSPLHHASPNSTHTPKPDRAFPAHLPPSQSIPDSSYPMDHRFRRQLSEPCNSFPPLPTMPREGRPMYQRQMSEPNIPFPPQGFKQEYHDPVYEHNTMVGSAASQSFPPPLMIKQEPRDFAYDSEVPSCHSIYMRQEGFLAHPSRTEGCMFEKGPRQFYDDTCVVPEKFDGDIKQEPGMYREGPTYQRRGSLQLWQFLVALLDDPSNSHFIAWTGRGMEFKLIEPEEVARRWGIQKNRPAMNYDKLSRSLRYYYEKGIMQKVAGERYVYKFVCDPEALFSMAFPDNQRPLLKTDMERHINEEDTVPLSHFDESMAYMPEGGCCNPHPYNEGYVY
Chain of ELF1 (P32519 whole entry): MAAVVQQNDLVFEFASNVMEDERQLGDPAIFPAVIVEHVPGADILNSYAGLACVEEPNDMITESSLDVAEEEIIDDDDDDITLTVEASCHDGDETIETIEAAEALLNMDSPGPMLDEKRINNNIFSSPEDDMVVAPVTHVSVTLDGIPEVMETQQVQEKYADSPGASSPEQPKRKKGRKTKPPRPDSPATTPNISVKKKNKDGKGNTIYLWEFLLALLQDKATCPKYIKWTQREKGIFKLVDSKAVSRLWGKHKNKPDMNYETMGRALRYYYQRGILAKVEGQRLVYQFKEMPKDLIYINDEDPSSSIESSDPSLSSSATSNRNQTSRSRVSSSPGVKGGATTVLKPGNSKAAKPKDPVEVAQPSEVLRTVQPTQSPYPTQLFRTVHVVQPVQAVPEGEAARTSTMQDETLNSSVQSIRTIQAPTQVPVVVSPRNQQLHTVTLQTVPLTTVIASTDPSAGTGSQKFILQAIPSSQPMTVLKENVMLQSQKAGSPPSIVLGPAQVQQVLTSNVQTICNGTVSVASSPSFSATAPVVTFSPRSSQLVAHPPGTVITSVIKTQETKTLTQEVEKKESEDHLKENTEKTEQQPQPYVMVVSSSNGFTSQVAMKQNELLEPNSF
Chain of SPIB (Q01892 whole entry): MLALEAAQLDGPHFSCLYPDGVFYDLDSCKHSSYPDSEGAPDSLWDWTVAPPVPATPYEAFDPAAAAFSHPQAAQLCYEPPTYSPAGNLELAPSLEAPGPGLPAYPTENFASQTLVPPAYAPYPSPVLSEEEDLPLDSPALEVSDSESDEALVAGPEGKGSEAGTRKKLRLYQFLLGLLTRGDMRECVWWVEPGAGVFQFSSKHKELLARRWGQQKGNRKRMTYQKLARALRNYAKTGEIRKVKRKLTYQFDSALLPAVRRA
Chain of ETV5 (P41161 whole entry): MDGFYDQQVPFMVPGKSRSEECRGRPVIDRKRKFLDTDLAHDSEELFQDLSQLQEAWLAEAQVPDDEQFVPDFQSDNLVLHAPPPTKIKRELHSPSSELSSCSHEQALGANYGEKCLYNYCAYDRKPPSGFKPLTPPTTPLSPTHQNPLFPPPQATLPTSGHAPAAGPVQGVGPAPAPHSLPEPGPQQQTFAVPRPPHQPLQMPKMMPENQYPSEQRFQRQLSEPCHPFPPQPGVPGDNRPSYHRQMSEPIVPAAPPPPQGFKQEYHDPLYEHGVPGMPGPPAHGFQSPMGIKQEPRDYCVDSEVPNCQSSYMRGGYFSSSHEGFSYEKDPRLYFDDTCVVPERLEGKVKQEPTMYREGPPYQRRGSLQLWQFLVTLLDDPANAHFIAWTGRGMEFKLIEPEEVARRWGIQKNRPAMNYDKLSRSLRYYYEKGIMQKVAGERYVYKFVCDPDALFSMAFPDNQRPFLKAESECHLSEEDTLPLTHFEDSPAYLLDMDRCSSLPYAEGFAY
Chain of ETV6 (P41212 whole entry): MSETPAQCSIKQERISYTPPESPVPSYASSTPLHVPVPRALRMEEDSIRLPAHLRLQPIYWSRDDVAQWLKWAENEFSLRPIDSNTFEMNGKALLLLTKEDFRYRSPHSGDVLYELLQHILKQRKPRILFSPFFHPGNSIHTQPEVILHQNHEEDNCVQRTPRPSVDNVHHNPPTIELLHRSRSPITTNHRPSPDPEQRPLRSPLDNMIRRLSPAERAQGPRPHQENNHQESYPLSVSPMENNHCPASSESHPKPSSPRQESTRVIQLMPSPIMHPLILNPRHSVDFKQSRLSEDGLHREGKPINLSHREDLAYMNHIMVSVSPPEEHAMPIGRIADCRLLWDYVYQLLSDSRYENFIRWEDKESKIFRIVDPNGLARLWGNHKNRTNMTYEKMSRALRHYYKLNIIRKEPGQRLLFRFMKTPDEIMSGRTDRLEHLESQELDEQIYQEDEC
Chain of ELF4 (Q99607 whole entry): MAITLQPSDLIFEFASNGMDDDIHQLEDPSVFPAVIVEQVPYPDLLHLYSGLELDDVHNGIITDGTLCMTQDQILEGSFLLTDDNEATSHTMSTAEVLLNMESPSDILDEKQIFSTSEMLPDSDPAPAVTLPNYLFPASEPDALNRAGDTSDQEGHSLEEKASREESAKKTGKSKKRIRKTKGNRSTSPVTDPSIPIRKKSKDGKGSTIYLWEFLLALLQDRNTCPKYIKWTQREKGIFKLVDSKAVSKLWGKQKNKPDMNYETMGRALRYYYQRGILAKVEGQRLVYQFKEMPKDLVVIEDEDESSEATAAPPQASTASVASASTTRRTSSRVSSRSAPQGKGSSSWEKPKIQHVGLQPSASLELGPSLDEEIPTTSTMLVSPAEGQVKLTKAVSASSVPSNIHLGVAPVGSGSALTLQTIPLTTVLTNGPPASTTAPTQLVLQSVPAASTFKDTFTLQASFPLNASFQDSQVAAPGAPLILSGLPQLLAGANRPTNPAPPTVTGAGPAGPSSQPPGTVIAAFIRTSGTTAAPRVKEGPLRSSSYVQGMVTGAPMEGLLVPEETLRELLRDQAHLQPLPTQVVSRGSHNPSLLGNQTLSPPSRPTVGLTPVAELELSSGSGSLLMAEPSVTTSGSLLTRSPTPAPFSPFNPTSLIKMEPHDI

GTTGTT was tested, and the binding signal (FLI1) was 1.17 fold enrichment (6-mer frequency, TF over GST control), the binding signal (ELK1) was 1.12 fold enrichment (6-mer frequency, TF over GST control) and the binding signal (GABPA) was 1.04 fold enrichment (6-mer frequency, TF over GST control). For the same sequence, the binding signal (ERG) was 1.02 fold enrichment (6-mer frequency, TF over GST control), the binding signal (ELF1) was 1.09 fold enrichment (6-mer frequency, TF over GST control) and the binding signal (EHF) was 1.12 fold enrichment (6-mer frequency, TF over GST control). The binding signal (SPI1) was 1.09 fold enrichment (6-mer frequency, TF over GST control), the binding signal (SPIB) was 1.22 fold enrichment (6-mer frequency, TF over GST control) and the binding signal (ELK3) was 1.1 fold enrichment (6-mer frequency, TF over GST control). For the same sequence, the binding signal (ETV5) was 1.02 fold enrichment (6-mer frequency, TF over GST control), the binding signal (ELF4) was 1.04 fold enrichment (6-mer frequency, TF over GST control) and the binding signal (ELF3) was 1.13 fold enrichment (6-mer frequency, TF over GST control). The binding signal (ETV1) was 1.14 fold enrichment (6-mer frequency, TF over GST control), the binding signal (ERF) was 1.06 fold enrichment (6-mer frequency, TF over GST control) and the binding signal (ETV3L) was 1.14 fold enrichment (6-mer frequency, TF over GST control). The binding signal (ETS2) was 1.06 fold enrichment (6-mer frequency, TF over GST control), the binding signal (ETV7) was 1.25 fold enrichment (6-mer frequency, TF over GST control) and the binding signal (ETV3) was 1.11 fold enrichment (6-mer frequency, TF over GST control). For the same sequence, the binding signal (ETV6) was 1.09 fold enrichment (6-mer frequency, TF over GST control).
